Data taken from PubChem BioAssay AID588397 (National Center for Advancing Translational Sciences (NCATS), 2011).
In all, about 1,300 compounds went through this assay and about 1,000 (77%) were called active. Roughly 7% stayed inconclusive and do not appear here. The set was probably picked from earlier hits. The list shows a part of the results. A number with no mark means an inactive call. Calls come from the whole dose curve; as a rule, active = well fitted inhibition curve with a large enough effect; inconclusive = small, poorly fitted or top-dose-only effect; inactive = no such curve, though single readings can be large or run the other way.

assay: qHTS of small molecules that selectively kill Giardia lamblia: Hit Validation.;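 note: viability measured as ATP content by luminescence so killing lowers signal; trophozoites exposed to compounds for 48 h anaerobically at 37 °C; nearly all actives have a fitted effect of over 65% in size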; details: Giardia lamblia trophozoite viability, dose-response; series mostly up to 38.3 µM; activity change, negative = killing: at the top concentration
Method in brief: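 Luminescence from cellular ATP indicates surviving trophozoites (100 cells/well) following 48 hrs anaerobic compound treatment at 37 deg C; signal develops 15-30 min at room temperature.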
% is set by controls: 0 for no effect and ±100 for the full control effect; potency is the fitted concentration of half-maximal effect.

Row | SMILES | activity change, negative = killing [%] | Potency
1 | Cc1ccc(OCC(=O)c2cc(C)n(Cc3cccs3)c2C)c([N+](=O)[O-])n1 | – | 818 nM (active)
2 | Cc1ccc(OCC(=O)Nc2nc(C)c(Cl)cc2Cl)c([N+](=O)[O-])n1 | – | 5790 nM (active)
3 | COc1ccc2nc(N3CCN(C(=O)c4ccc([N+](=O)[O-])o4)CC3)sc2c1 | – | 1830 nM (active)
4 | C[C@@H]1[C@H]2[C@@H](O[C@@H]3O[C@H](CO)[C@@H](O)[C@H](O)[C@H]3O)OC=C(C(=O)O)[C@H]2C[C@@H]1O | -3.42 | –
5 | CCOC(=O)c1c(C)[nH]c2c1-c1ccccc1C(=O)C2=O | – | 4100 nM (active)
6 | COc1cccc(CNCc2cccc(Br)c2)c1OC | 7.37 | –
7 | O=[N+]([O-])c1cn(-c2nc(-c3ccco3)cc(C(F)(F)F)n2)cn1 | – | 2590 nM (active)
8 | CC(C)Oc1ccccc1C1Nc2ccccc2C(=O)N1c1ccc2c(c1)OCCO2 (configuration not stated) | – | 5160 nM (active)
9 | Cc1cc(C)c2sc(NC(=O)c3ccc([N+](=O)[O-])o3)nc2c1 | – | 1160 nM (active)
10 | O=[n+]1c2c(n([O-])c3cc(Cl)ccc31)CCCC2 | – | 4600 nM (active)
11 | CN(C(=O)CSc1nc2ccccc2c(=O)n1-c1ccc(F)cc1)C1CCS(=O)(=O)C1 (configuration not stated) | -14.3 | –
12 | O=C(c1cccc(F)c1)N1CCN(c2ccc([N+](=O)[O-])c3cccnc23)CC1 | – | 3260 nM (active)
13 | COc1ccc(CC(=O)Nc2ncc([N+](=O)[O-])s2)cc1OC | – | 259 nM (active)
14 | Cc1nonc1OCCn1c([N+](=O)[O-])cnc1C | – | 1160 nM (active)
15 | O=C(CCCn1cnc([N+](=O)[O-])n1)Nc1cccc(Cl)c1Cl | – | 3650 nM (active)
16 | O=C(Cc1ccc([N+](=O)[O-])cc1)N/N=C/c1ccc([N+](=O)[O-])o1 | – | 1160 nM (active)
17 | O=C(NCc1ccco1)c1ccc([N+](=O)[O-])o1 | – | 1830 nM (active)
18 | O=C(Nc1cc(S(=O)(=O)N2CCOCC2)ccc1N1CCOCC1)c1ccc([N+](=O)[O-])s1 | – | 4100 nM (active)
19 | Cc1ccc(N/C(C(Cl)=C(Cl)Cl)=C(/Cl)[N+](=O)[O-])c(C)c1 | – | 818 nM (active)
20 | CCOC(=O)c1nc(C(=O)NCc2ccc(C)cc2)nc2ccccc12 | – | 7290 nM (active)
21 | COc1cc2c(cc1OC)CN(C(=O)c1ccc([N+](=O)[O-])o1)CC2 | – | 2050 nM (active)

Row | SMILES | activity change, negative = killing [%] | Potency
22 | Cc1ccc(-c2cnc3cc(C)nn3c2)cc1 | – | 5790 nM (active)
23 | O=c1cccc(-c2ccccc2)[nH]1 | -19.2 | –
24 | O=C(NNC(=O)c1ccc([N+](=O)[O-])o1)c1ccccc1 | – | 516 nM (active)
25 | Oc1cccc(-c2nnc(-c3cccc(O)c3)nn2)c1 | – | 1160 nM (active)
26 | O=C(NCCO)c1ccc2c3n(nc2c1)-c1ccccc1CO3 | – | 3260 nM (active)
27 | Cc1ccc(SCCNC(=O)c2ccccc2F)cc1 | -19.2 | –
28 | O=C(CNC(=O)Cc1ccccc1)N=Nc1c(O)[nH]c2ccc(Br)cc12 | -12.8 | –
29 | Fc1cc2[nH]cnc2cc1Cl | -8.27 | –
30 | COc1ccc(NC(=O)c2ccc([N+](=O)[O-])cc2[N+](=O)[O-])c(OC)c1 | – | 10300 nM (active)
31 | COc1cc2nc(N3CCN(C)CC3)nc(NC(C)C)c2cc1OC | – | 918 nM (active)
32 | C(=C\c1cnc2ccccc2n1)/c1ccc2c(c1)OCO2 | – | 2310 nM (active)
33 | Cc1c(NC(=O)c2ccc([N+](=O)[O-])o2)cccc1-c1nc2ncccc2o1 | – | 918 nM (active)
34 | C=CCn1c(C)cc(C(=O)COc2ccc(C)nc2[N+](=O)[O-])c1C | – | 460 nM (active)
35 | O=C(NC12CC3CC(CC(C3)C1)C2)c1ccc([N+](=O)[O-])o1 | – | 1030 nM (active)
36 | Cc1cccnc1NC(=O)c1ccc([N+](=O)[O-])o1 | – | 918 nM (active)
37 | [O-][n+]1c2ccccc2c2n1CCCN=C2c1ccc(Cl)cc1 | – | 1300 nM (active)
38 | CC(=O)NC(Cc1cccc(C)c1)C(=O)NC1CCN(c2ncccc2[N+](=O)[O-])CC1 (configuration not stated) | – | 4600 nM (active)
39 | O=C(c1ccc(CSc2nc3ccncc3[nH]2)cc1)N1CCCCCC1 | – | 1160 nM (active)
40 | CCOC(=O)c1c(NC(=O)CS(=O)(=O)c2cn(CC)c3ccccc23)sc2c1CCCCC2 | 1.17 | –
41 | Cc1onc(-c2ccccc2Cl)c1C(=O)NNC(=O)c1ccc(F)cc1 | -38.8 | –
42 | CSC1SCC2C(=O)N(C)C(C(C)C)C(=O)OCC(NC(=O)c3cnc4ccccc4n3)C(=O)NC(C)C(=O)N(C)C1C(=O)N(C)C(C(C)C)C(=O)OCC(NC(=O)c1cnc3ccccc3n1)C(=O)NC(C)C(=O)N2C (configuration not stated) | – | 206 nM (active)

Row | SMILES | activity change, negative = killing [%] | Potency
43 | COc1ccc(-c2ccc([C@H]3[C@@H]4C=CCC[C@@]4(C)C(=O)N3Cc3ccccc3)c(F)c2)cc1OC | -4.14 | –
44 | Cc1cccc(NC(=O)c2ccc([N+](=O)[O-])s2)n1 | – | 3650 nM (active)
45 | Cc1ccc(CC(=O)Nc2ncc([N+](=O)[O-])s2)cc1 | – | 130 nM (active)
46 | O=C(Nc1cccnc1)c1ccc([N+](=O)[O-])s1 | – | 2050 nM (active)
47 | Cc1ccccc1C(=O)N/N=C/c1ccc([N+](=O)[O-])s1 | – | 1450 nM (active)
48 | COCCn1c(C)cc(C(=O)COc2cccnc2[N+](=O)[O-])c1C | – | 1300 nM (active)
49 | Cc1cc(C(=O)COc2cccnc2[N+](=O)[O-])c(C)n1-c1ccccc1F | – | 1160 nM (active)
50 | Cn1c([N+](=O)[O-])cnc1COC(N)=O | – | 1160 nM (active)
51 | COc1cc(Nc2ccc(C)cc2)c([N+](=O)[O-])nc1[N+](=O)[O-] | – | 1450 nM (active)
52 | CCCC/C=C/C(NC(=O)c1ccc(C(=O)OC)cc1)c1ccccc1 (configuration not stated) | 2.61 | –
53 | O=C1SCCN1N=Cc1ccc([N+](=O)[O-])o1 | – | 326 nM (active)
54 | C[C@@H]1CC=C[C@H]2[C@H]1C(=O)N(Cc1ccccc1)[C@H]2c1ccc2ccccc2c1/C=C/c1ccccc1 | 0.989 | –
55 | O=[N+]([O-])c1nn(-c2ccc3c(c2)OCCO3)n(O)c1=NC1CCCCC1 | – | 3260 nM (active)
56 | Cc1ccc([N+](=O)[O-])cc1NC(=O)C1CCN(S(C)(=O)=O)CC1 | -23.7 | –
57 | O=C(Nc1ccc(Cc2ccncc2)cc1)c1ccc([N+](=O)[O-])o1 | – | 1160 nM (active)
58 | Cc1ncc([N+](=O)[O-])n1CCOC(=O)Nc1ccc(Cl)c(Cl)c1 | – | 230 nM (active)
59 | CCNc1ccc(N=Nc2c(C)n(C)n(-c3ccccc3)c2=O)cc1 | – | 729 nM (active)
60 | CC(C)CC(=O)NC(=S)NNC(=O)c1ccc([N+](=O)[O-])cc1 | – | 1300 nM (active)
61 | CCCc1ccc(-c2cc(C(=O)N/N=C/c3ccc([N+](=O)[O-])o3)c3ccccc3n2)cc1 | – | 1630 nM (active)
62 | Nc1nc2ccccc2n1/N=C/c1ccc([N+](=O)[O-])s1 | – | 410 nM (active)
